From the supplement of paper PMC10338343
± gives the standard deviation.

Test system: MILI (PIWIL2) piRISC loaded with L1MC piRNA (26 nt)
Assay: pre-steady-state target cleavage rate (min^-1); guide: L1MC piRNA 5'p-UAACUAAAUACUAUGCAAGCUGUAGG; MIWI and MILI are mouse PIWI proteins and EfPiwi is from a freshwater sponge; tags in brackets are library labels; higher = faster piRNA-guided slicing of the target
Details: auxiliary factor: 500 nM mouse GTSF1
Outline: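 A burst-and-steady-state fit was used to obtain the pre-steady-state cleavage rate. The input data were sequencing reads of uncleaved targets, normalised to depth and to weakly complementary targets, from a […] transcribed, DNA-blocked target RNA library mixed with 1 nM active affinity-purified piRISC holding one synthetic guide, with or without 500 nM GTSF1 partner protein, in HEPES–potassium acetate buffer at 33 °C for 0–8 or 0–960 min. Three trials were pooled and k3 was capped at 0.0001 min^-1.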
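Also: 1 nM active piRISC with 0.1 nM target library at 33 °C single turnover.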

| Sequence | pre-steady-state target cleavage rate |
| --- | --- |
| UCCUGGAUCAGCUUGCAAUGUAUUUAGAAA | 0.0496 ± 0.013 |
| UCCUGGAUGUCCUUGCAUAGUUUUUAGAUA | 0.00584 ± 0.0044 |
| UCCUGGAUGAGCUUGCAUGUAUUUAGUUA | 0.0097 ± 0.004 |
| UCCUGGAUGUCCUAGCAUACUAUUUAGUUA | 0.0115 ± 0.0063 |
| UCCUCCUACAGCUUGCUAAGUAUUUAGUAA | 0.0708 ± 0.013 |
| UCCUGCUACAGCUUGCUUAGUAUUUACUUA | 0.11 ± 0.015 |
| UCCUGGAUGUCCUUGCAAUCUAUUUAGUUA | 0.00463 ± 0.0037 |
| UCCUGGAUCAGCUUGCAUAGAAUUUAGAAA | 0.0123 ± 0.0052 |
| UCCUGCUACAGCUUGCUAUGUAUUUAGUAA | 0.0455 ± 0.019 |
| UCCUGGUACAGCUUGCAUACUAUAUAGUUA | 0.0326 ± 0.013 |
| UCCUGGAUGUGGUUGCAUAGUAUUUAGAUA | 0.0485 ± 0.021 |
| UCCUCCUACAGCUUGCAUAGUAUUUAUUA | 0.0949 ± 0.023 |
| UCCUGGAUGUCGAUGCAAUAGUAUUUAGUUA | 0.00497 ± 0.0023 |
| UCCUGCAACAGCUUCCAUAGUAUUUAGUUA | 0.112 ± 0.03 |
| UCCUCCUACAGCUACCAUAGUAUUUAGAAA | 0.0576 ± 0.019 |
| UCCUGGUACAGCUUGCAUAGUAUUUCGUUA | 0.114 ± 0.037 |
| UCCUGCUACAGCUUGCUUAGUAUUUACAAA | 0.0114 ± 0.0054 |
| UCCUGGAUGUCGAAGCAUAGUAUUGUAGUUA | 0.00801 ± 0.0041 |

| Sequence | pre-steady-state target cleavage rate |
| --- | --- |
| UCCUGGUACAGCUUGCAUUGUAUUUACUUA | 0.05 ± 0.015 |
| UCCUGGAUGAGCUUGCAUAGUAUUAUCAAA | 0.00461 ± 0.0034 |
| UCCUCCUACAGCUUGCUAUGUAUUUAGAAA | 0.00902 ± 0.0042 |
| UCCUGGAUGUGCUUGCAUUGUAUUUAGAUA | 0.0503 ± 0.009 |
| UCCUGGAUGUCCUUGCAUAGUAUAUACUUA | 0.00862 ± 0.0049 |
| UCCUGGAUCAGCUUGCUAAGUAUUUAGAAA | 0.0172 ± 0.006 |
| UCCUGGAUGAGCUUCGAUAGUAUUUAGUUA | 0.108 ± 0.013 |
| UCCUGGAUGAGCUUGCAAAGUAUUUACUUA | 0.046 ± 0.014 |
| UCCUGGUACACCUUGCAUAGUAUUUACAAA | 0.046 ± 0.018 |
| UCCUGGAUGUCCUUGCUUAGUAUUUAGUAA | 0.0426 ± 0.013 |
| UCCUGGAACAGCUUGCAUAGUUAAUAGUAA | 0.0133 ± 0.0056 |
| UCCUGGAUGAGCUUGCAUAGUAUUAUCUUA | 0.00985 ± 0.0048 |
| UCCUGGAUGUCGUUGCAUAGUAUUUCGUUA | 0.0162 ± 0.0076 |
| UCCUGGAUGUCCUUGCAUAGUAUUUAGUGUA | 0.0384 ± 0.012 |
| UCCUGGUACAGCUUGCUAUGUAUUUAGUAA | 0.00603 ± 0.0046 |
| UCCUCCUACAGCUUGCAUAGUAUUUAGAUUA | 0.122 ± 0.022 |
| UCCUGGAUCAGGAUGCAUAGUAUUUAGAAA | 0.0525 ± 0.011 |
| UCCUGGUUGUGCUUGCAUAGUAUUUUCAAA | 0.00513 ± 0.005 |
